Records with an inconclusive call do not appear. Activity calls are given as the source filed them. Calls follow the shape of the dose curve; as a rule, active = well fitted inhibition curve with a large enough effect; inconclusive = small, poorly fitted or top-dose-only effect; inactive = flat fitted curve, though single readings scatter.
Target: Dual specificity protein kinase CLK4 (Homo sapiens) (UniProt Q9HAZ1)
Experiment: Confirmation Assay for Inhibitors of Clk4 (Kinase-Glo Assay): KU probe
Settings: recombinant Clk4, Kinase-Glo ATP luminescence; series mostly up to 76.9 µM; activity, negative = inhibition: at the top concentration
Protocol: NIH Molecular Libraries Probe Production Centers Network [MLPCN] NIH Chemical Genomics Center [NCGC] MLPCN Grant: 1R03MH084827-01 Assay Submitter (PI): Tom Misteli NCGC Assay Overview: Clk4 (Invitrogen, cat# PV3839) was assayed using ATP and the RS repeat peptide (AnaSpec cat # 61722) as substrates. Following the Clk4 reaction, the remaining ATP levels were detected using Promega Kinase-Glo technology wherein the remaining ATP from the kinase reaction is detected using Ultra-Glo luciferase and D-luciferin which generates a bioluminescence signal from the ATP.
NCGC Assay Protocol Summary: Two uL/well of substrate-buffer solution (100 uM RS peptide, 1 uM ATP, 25 mM Tris pH7.5, 10 mM MgCl2, 0.5 mM EGTA, 2.5 mM DTT, 0.01% Triton X-100 final concentration) was dispensed into 1536-well, assay plates (Greiner, solid white medium-binding plates) with Aurora Discovery BioRAPTR Flying Reagent Dispenser (FRD; Beckton-Dickenson). Using a Kalypsys pin tool equipped with a 1536-pin tool, 23 nL of compound solution was transferred to the assay plate. One uL/ well Clk4-buffer solution (25 nM Clk4, 25 mM Tris pH 7.5, 10 mM MgCl2, 0.5 mM EGTA, 2.5 mM DTT, 0.01% Triton X-100, final concentrations) was then added using the FRD yielding a total kinase reaction volume of 3 uL/ well. After 4.5 hours of room temperature incubation, 3 uL Kinase-Glo reagent was added for a final assay volume of 6 uL/ well. Luminescence was detected with the ViewLux plate reader (Perkin Elmer, Waltham, MA) after 5 min incubation using a 5 second exposure time and 2x binning.

Dual specificity protein kinase CLK4 (Homo sapiens), sequence (Q9HAZ1 whole entry, looked up): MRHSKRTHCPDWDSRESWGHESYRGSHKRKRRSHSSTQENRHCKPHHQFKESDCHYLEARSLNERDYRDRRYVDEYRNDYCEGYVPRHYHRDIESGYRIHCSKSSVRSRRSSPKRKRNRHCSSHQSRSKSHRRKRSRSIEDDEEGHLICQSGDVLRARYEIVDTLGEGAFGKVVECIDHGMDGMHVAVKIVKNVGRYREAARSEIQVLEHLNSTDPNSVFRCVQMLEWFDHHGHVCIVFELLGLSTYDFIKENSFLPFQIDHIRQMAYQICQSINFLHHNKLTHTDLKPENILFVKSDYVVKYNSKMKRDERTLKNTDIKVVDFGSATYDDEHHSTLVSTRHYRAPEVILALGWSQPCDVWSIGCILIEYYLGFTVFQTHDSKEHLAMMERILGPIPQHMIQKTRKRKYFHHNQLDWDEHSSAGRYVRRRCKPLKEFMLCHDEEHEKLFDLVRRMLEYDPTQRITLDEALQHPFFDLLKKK

Row | SMILES | Potency | activity, negative = inhibition
1 | Cc1c(-c2ccnc(NCc3ccc(Cl)cc3)n2)sc(=O)n1C | 58.2 nM (active) | –
2 | CN(C)c1ccc(-c2nccc(NCc3ccc(Cl)cc3)n2)cc1 | – | -6.08% (inactive)
3 | c1nc(NC[C@@H]2CCCO2)c2cc(-c3ccc4c(c3)OCO4)ccc2n1 | 29.2 nM (active) | –
4 | Fc1ccc(CNc2ccnc(-c3ccc4c(c3)OCO4)n2)cc1Br | 13000 nM (active) | –
5 | Clc1ccc(Nc2nccc(-c3ccc4c(c3)OCO4)n2)cc1 | 368 nM (active) | –
6 | c1nc(NCC2CCCOC2)c2cc(-c3ccc4c(c3)OCO4)ccc2n1 (stereo not given) | 65.4 nM (active) | –
7 | Fc1cc(CNc2ccnc(-c3ccc4c(c3)OCO4)n2)ccc1Cl | 13000 nM (active) | –
8 | COc1cccc(-c2ncccn2)c1 | 14600 nM (active) | –
9 | COc1ccc(-c2ccnc(NCc3ccc(Cl)c(Cl)c3)n2)cc1OC | 26000 nM (active) | –
10 | Cc1ccc(CNc2ccnc(-c3ccc(N(C)C)cc3)n2)cc1 | – | 3.14% (inactive)
11 | Fc1cncc(CNc2ccnc(-c3ccc4c(c3)OCO4)n2)c1 | 8230 nM (active) | –
12 | O=C(O)c1ccc(-c2ccc3ncnc(NCC4CCCO4)c3c2)o1 (stereo not given) | 654 nM (active) | –
13 | CN(C)c1ccc(-c2nccc(NCc3ccccc3)n2)cc1 | – | -7.91% (inactive)
14 | Clc1ccc(CNc2ccnc(-c3cccnc3)n2)cc1Cl | 13000 nM (active) | –
15 | COc1ccc(CNc2ccnc(-c3cccc(OC)c3)n2)cc1 | 23200 nM (active) | –
16 | O=C(O)c1ccc(-c2ccc3ncnc(NCc4nccs4)c3c2)o1 | 923 nM (active) | –
17 | CN(C)c1ccc(-c2ncccn2)cc1 | – | -17.6% (inactive)
18 | Fc1ccc(CNc2ccnc(-c3ccc4c(c3)OCO4)n2)cc1F | 18400 nM (active) | –
19 | c1nc(NCCC2CCCO2)c2cc(-c3ccc4c(c3)OCO4)ccc2n1 (stereo not given) | 51.9 nM (active) | –
20 | Brc1cc(Br)cc(CNc2ccnc(-c3ccc4c(c3)OCO4)n2)c1 | 5820 nM (active) | –

Row | SMILES | Potency | activity, negative = inhibition
21 | COc1cccc(-c2ccnc(NCc3ccc(Cl)cc3)n2)c1 | 5820 nM (active) | –
22 | c1ccc2ncc(CNc3ccnc(-c4ccc5c(c4)OCO5)n3)cc2c1 | 29200 nM (active) | –
23 | COc1ccc(CNc2ccnc(-c3cccc(C#N)c3)n2)cc1 | 9230 nM (active) | –
24 | Brc1ccc(CNc2nccc(-c3ccc4c(c3)OCO4)n2)cc1Br | 82.3 nM (active) | –
25 | Brc1cncc(CNc2ccnc(-c3ccc4c(c3)OCO4)n2)c1 | 8230 nM (active) | –
26 | COc1ccc(-c2ccnc(NCc3ccc(Cl)c(Cl)c3)n2)cc1 | 184 nM (active) | –
27 | CN(CC1CCCCC1)c1ncnc2ccc(-c3ccc4c(c3)OCO4)cc12 | 184 nM (active) | –
28 | Cc1c(-c2ccnc(NCc3cccnc3)n2)sc(=O)n1C | 46.3 nM (active) | –
29 | Clc1ccc(CNc2ccnc(-c3cccnc3)n2)cc1 | 16400 nM (active) | –
30 | Clc1ccc(CNc2nccc(-c3ccc4c(c3)OCO4)n2)cc1 | 51.9 nM (active) | –
31 | Cc1csc(CNc2ncnc3ccc(-c4ccc(CO)o4)cc23)n1 | 923 nM (active) | –
32 | CC(C)(C)CNc1ncnc2ccc(-c3ccc4c(c3)OCO4)cc12 | 65.4 nM (active) | –
33 | c1cncc(CNc2nccc(-c3ccc4c(c3)OCO4)n2)c1 | 23.2 nM (active) | –
34 | c1cncc(CNc2ccnc(-c3ccc4[nH]ncc4c3)n2)c1 | 146 nM (active) | –
35 | Clc1cc(Cl)cc(CNc2ccnc(-c3ccc4c(c3)OCO4)n2)c1 | 4120 nM (active) | –
36 | Fc1ccc(CNc2ccnc(-c3ccc4c(c3)OCO4)n2)cc1Cl | 5190 nM (active) | –
37 | c1nc(NCC2CCOC2)c2cc(-c3ccc4c(c3)OCO4)ccc2n1 (stereo not given) | 58.2 nM (active) | –
38 | Clc1ccc(CNc2nccc(-c3ccc4[nH]ncc4c3)n2)cc1Cl | 26 nM (active) | –
39 | FC(F)(F)c1cc(Br)cc(Nc2nccc(-c3ccc4c(c3)OCO4)n2)c1 | 130 nM (active) | –
40 | COc1cccc(Nc2ncc3ncc(=O)n(CCc4ccccc4)c3n2)c1 | 92.3 nM (active) | –
